The values below come from PubChem BioAssay (NCATS).

SMILES strings stand for the structures. Results filed as inconclusive are left out. Calls of active or inactive are those of the source. Calls follow the shape of the dose curve; as a rule, active = well fitted curve in the direction sought with a large enough effect; inconclusive = small, poorly fitted or top-dose-only effect, or another doubt; inactive = no such curve, though single readings can be large or run the other way.

Sequence of phosphoglycerate mutase (Leishmania major) (Q4Q090 1-553): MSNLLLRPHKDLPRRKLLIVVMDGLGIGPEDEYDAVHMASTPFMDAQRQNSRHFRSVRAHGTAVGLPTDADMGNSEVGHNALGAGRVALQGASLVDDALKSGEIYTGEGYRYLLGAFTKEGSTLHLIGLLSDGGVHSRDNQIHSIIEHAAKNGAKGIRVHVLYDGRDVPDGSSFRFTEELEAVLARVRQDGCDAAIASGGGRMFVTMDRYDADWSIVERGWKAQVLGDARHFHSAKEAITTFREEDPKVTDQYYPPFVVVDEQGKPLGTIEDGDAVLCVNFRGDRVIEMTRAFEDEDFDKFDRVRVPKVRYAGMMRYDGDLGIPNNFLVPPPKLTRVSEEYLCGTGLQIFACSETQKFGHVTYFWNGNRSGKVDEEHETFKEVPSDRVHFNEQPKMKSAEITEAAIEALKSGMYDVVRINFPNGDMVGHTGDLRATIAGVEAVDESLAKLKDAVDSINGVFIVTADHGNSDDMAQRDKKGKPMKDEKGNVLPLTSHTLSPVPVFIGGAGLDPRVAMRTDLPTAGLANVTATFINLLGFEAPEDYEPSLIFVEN

In the assay the target is phosphoglycerate mutase (Leishmania major) (UniProt Q4Q090). The assay can be described thus: qHTS Validation Assay to Find Inhibitors of Phosphoglycerate Mutase (AID 504548). Conditions: biochemical enzyme activity; series mostly up to 57.5 µM. The source says:
NIH Molecular Libraries Probe Production Network [MLPCN]
NIH Chemical Genomics Center [NCGC]
PI Name: Malcolm Walkinshaw, University of Edinburgh
Several species of the Trypanosomatidae family of parasitic protozoans cause a spectrum of diseases throughout the tropical and subtropical world. Sleeping sickness, caused by two subspecies of Trypanosoma brucei, is endemic to areas of sub-Saharan Africa, while Chagas disease, a manifestation of Trypanosoma cruzi infection, is prevalent throughout Central and South America. In addition, many species of Leishmania are responsible for a range of cutaneous and visceral diseases, causing ulcers, destructive lesions and kalaazar, a lethal infection of the viscera. Collectively, these organisms infect 30 million people worldwide (~500 million live in endemic areas), and account for ~130,000 deaths annually. Given their debilitating and prevalent nature, trypanosomatid parasites impose a heavy medical, economic and social burden on entire populations, primarily in the developing world. The problem is further exacerbated by the fact that existing treatments have progressed little in the past 50 years, and current drugs show high toxicity and poor efficacy.
Blood-stream stages of T. brucei are entirely dependent on glycolysis as a source of ATP, and the tricarboxylic acid cycle and oxidative phosphorylation are both repressed. Glycolysis in axenically cultured T. cruzi, representing the intracellular pathogenic stage, is also essential for these parasites. […] Previous studies have shown that the glycolytic enzyme, phosphoglycerate mutase (PGAM), is a viable target for drugs to kill these parasites. […] Furthermore, the cobalt centers present within PGAM are only found in trypanosomatid and plant PGAMs, and are known to be required for activity, thereby providing an additional target. Moreover, trypanosomatid PGAMs are completely different from the enzyme that performs the same function in humans: the parasite and host enzymes share no structural or even mechanistic features; specificity is therefore unlikely to be an issue.
NCGC Assay Protocol Summary:
Briefly, 3ul of substrate buffer (all columns) are dispensed into Greiner white solid bottom 1536-well assay plates. Compounds are then transferred via Kalypsys pin tool equipped with 1536-pin array (10nl slotted pins, V&P Scientific, San Diego, CA). Following addition of compound, 1ul of Lm PGAM (1.25nM final concentration, columns […]) is added to initiate the reaction; columns 3-4 receive only TEA buffer as negative controls. The plates are then incubated at room temperature for 45 minutes. Kinase-GloPlus reagent is added (2ul) and plates incubated for 10 minutes, before being transferred to a ViewLux high-throughput CCD imager (PerkinElmer) wherein single end-point measurements of luminescence are acquired using a clear filter. All reagents are diluted in an assay buffer consisting of 100 mM TEA (pH 7.6), 5 mM MgCl2 and 0.01% Tween-20.
With `CC[N+](CC)(CC)CCOc1cccc(OCC[N+](CC)(CC)CC)c1OCC[N+](CC)(CC)CC`, the result was inactive.

In the case of `COC(=O)Nc1nc2ccc(C(=O)c3cccs3)cc2[nH]1`, the compound was called inactive.

As to `COc1ccc(C2CNC(=O)C2)cc1OC1CCCC1` (stereo not given), the call was inactive.

Turning to `Nc1nc2c(ncn2COC(CO)CO)c(=O)[nH]1`, the compound was called inactive.

Turning to `Cc1cc(C(C)(C)C)cc(C)c1CC1=NCCN1`, the call was inactive.

On to `CCC1(c2ccccc2)C(=O)NCNC1=O`, for which the result was inactive.

Take `COc1ccc2c(c1)c(CC(=O)O)c(C)n2C(=O)c1ccc(Cl)cc1`: the compound was called inactive.

Take `CN(C)C(=O)C(CCN1CCC(O)(c2ccc(Cl)cc2)CC1)(c1ccccc1)c1ccccc1`: the compound was called inactive.

On to `Nc1ccn([C@H]2CC[C@@H](CO)O2)c(=O)n1`, for which the call was inactive.

For `COc1ccccc1OCCNCC(O)COc1cccc2[nH]c3ccccc3c12` (stereo not given), the compound was called inactive.

Regarding `CC1COc2c(N3CCN(C)CC3)c(F)cc3c(=O)c(C(=O)O)cn1c23` (stereo not given), the result was inactive.

Turning to `NCCc1cnc[nH]1`, the compound was classed as inactive.

Consider `COc1cc2nc(N3CCN(C(=O)C4COc5ccccc5O4)CC3)nc(N)c2cc1OC` (stereo not given), for which the outcome was inactive.

With `COc1cc2nc(N3CCN(C(=O)c4ccco4)CC3)nc(N)c2cc1OC`, the call was inactive.

As for `CN(C)c1nc(N(C)C)nc(N(C)C)n1`, the compound was classed as inactive.

In the case of `Cc1cnc(C(=O)NCCc2ccc(S(=O)(=O)NC(=O)NC3CCCCC3)cc2)cn1`, the compound was called inactive.

For the compound `COc1ccccc1N1CCN(CC(O)COc2cccc3ccccc23)CC1` (stereo not given), the result was inactive.

Regarding `Cc1cn([C@H]2C[C@H](N=[N+]=[N-])[C@@H](CO)O2)c(=O)[nH]c1=O`, the outcome was inactive.

For `CC#C[C@]1(O)CC[C@H]2[C@@H]3CCC4=CC(=O)CCC4=C3[C@@H](c3ccc(N(C)C)cc3)C[C@@]21C`, the result was inactive.

As for `NC(CO)C(=O)NNCc1ccc(O)c(O)c1O` (stereo not given), the call was inactive.

Regarding `CCOC(=O)Nc1ccc(NCc2ccc(F)cc2)nc1N`, the compound was classed as inactive.

Consider `COc1ccccc1OCC(O)CN1CCN(CC(=O)Nc2c(C)cccc2C)CC1` (stereo not given), for which the result was inactive.

As for `CN(Cc1cnc2nc(N)nc(N)c2n1)c1ccc(C(=O)N[C@@H](CCC(=O)O)C(=O)O)cc1`, the compound was called inactive.

Regarding `COc1cc2c(c(OC)c1OC)-c1ccc(OC)c(=O)cc1[C@@H](NC(C)=O)CC2`, the result was inactive.

For the compound `Cc1ccc(C(=O)Nc2ccc(S(=O)(=O)O)c3cc(S(=O)(=O)O)cc(S(=O)(=O)O)c23)cc1NC(=O)c1cccc(NC(=O)Nc2cccc(C(=O)Nc3cc(C(=O)Nc4ccc(S(=O)(=O)O)c5cc(S(=O)(=O)O)cc(S(=O)(=O)O)c45)ccc3C)c2)c1`, the result was inactive.

As to `O=C(c1ccc(F)cc1)C1CCN(CCn2c(=O)[nH]c3ccccc3c2=O)CC1`, the outcome was inactive.

Take `NC(=O)OCC(COC(N)=O)c1ccccc1`: the compound was called inactive.

Regarding `Nc1nnc(-c2cccc(Cl)c2Cl)c(N)n1`, the result was inactive.

On to `COc1nc(C)nc(Cl)c1NC1=NCCN1`, for which the result was inactive.

As to `CCc1cccc2c3c([nH]c12)C(CC)(CC(=O)O)OCC3` (stereo not given), the compound was classed as inactive.

Regarding `CC(COc1ccccc1)N(CCCl)Cc1ccccc1` (stereo not given), the compound was called inactive.

`Cc1ccccc1N1C(=O)c2cc(S(N)(=O)=O)c(Cl)cc2NC1C` (stereo not given): the outcome was inactive.

On to `Clc1ccc(C(c2ccccc2Cl)C(Cl)Cl)cc1` (stereo not given), for which the compound was called inactive.

Turning to `NCCCCCC(=O)O`, the compound was called inactive.

`O=C(C1CCCCC1)N1CC(=O)N2CCc3ccccc3C2C1` (stereo not given): the compound was called inactive.

As to `O=c1[nH]cc(F)c(=O)[nH]1`, the result was inactive.

Turning to `CC(C)C(=O)Nc1ccc([N+](=O)[O-])c(C(F)(F)F)c1`, the result was inactive.

Take `COc1ccc(CCN(C)CCCC(C#N)(c2ccc(OC)c(OC)c2)C(C)C)cc1OC` (stereo not given): the outcome was inactive.

As to `Cc1cn([C@H]2C=C[C@@H](CO)O2)c(=O)[nH]c1=O`, the outcome was inactive.

In the case of `N[C@@H](Cc1c[nH]c2ccc(O)cc12)C(=O)O`, the outcome was inactive.
